Laboratory results from the supplement of paper PMC10981050.
“And” between values parts separate entries of the source, which are not always exact repeats. Equal entries are not always repeated.

What was measured:
Test in all cases: cell viability relative to vehicle control; higher = less cytotoxic
Conditions in all cases: 10 µM
K562 = system: K562
How it was run: (§1)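 Screening covered the Selleck bioactive, kinase and epigenetic probe libraries, less identity-inconsistent compounds, on CRISPR-edited mutant clones and isogenic wild-type clones of four leukaemia lines. Cells, at 2000 per well in 50 µL medium, received a single 10 µM acoustically dispensed dose. After 48 h the supernatant was removed and CellTiter-Glo luminescence was read. Viability was analysed in Genedata Screener as percent of the on-plate vehicle control.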

MARIMO = system: MARIMO
How it was run: as §1

MOLM14 = system: MOLM14
How it was run: as §1

OCI-AML2 = system: OCI-AML2
How it was run: as §1

Row | Structure (SMILES) | cell viability (K562; SRSF2 genotype: SRSF2 P95H/wt) | cell viability (K562; SRSF2 genotype: SRSF2 wt/wt) [%] | cell viability (MARIMO; SRSF2 genotype: SRSF2 P95H/wt) [%] | cell viability (MARIMO; SRSF2 genotype: SRSF2 wt/wt) [%] | cell viability (MOLM14; SRSF2 genotype: SRSF2 P95H/wt) [%] | cell viability (MOLM14; SRSF2 genotype: SRSF2 wt/wt) [%] | cell viability (OCI-AML2; SRSF2 genotype: P95H/wt) [%] | cell viability (OCI-AML2; SRSF2 genotype: wt/wt) [%]
1 | CC(=O)O[C@@H]1C[C@H](O)[C@@]23CO[C@@H](O)[C@]1(C)[C@@H]2C[C@@H](O)[C@]1(C)[C@@H]3C(=O)[C@H](OC(C)=O)[C@@]2(C)[C@H](c3ccoc3)C[C@H]3O[C@]321 [Toosendanin] | 45.5% and 43% | 42.4 | 38.2 | 34.2 | 37.1 | 11.1 | 23.8 | 23.9
2 | CN1CCc2nc(C(=O)N[C@@H]3C[C@@H](C(=O)N(C)C)CC[C@@H]3NC(=O)C(=O)Nc3ccc(Cl)cn3)sc2C1 [Edoxaban] | 98.2% and 93.3% | 92.5 | 95.7 | 102 | 99.4 | 95.6 | 92.9 | 100
3 | C=C1/C(=C\C=C2/CCC[C@]3(C)[C@@H]([C@H](C)CCCC(C)C)CC[C@@H]23)C[C@@H](O)C[C@@H]1O [Alfacalcidol] | 90.3% and 95.4% | 99.1 | 82.5 | 82.5 | 84.9 | 94.2 | 98.7 | 110
4 | CNCc1ccc(-c2[nH]c3cc(F)cc4c3c2CCNC4=O)cc1 | 94% and 103% | 97.8 | 84.7 | 86.7 | 50 | 29.4 | 44.2 | 55.8
5 | COc1cc(C=CC(=O)CC(=O)C=Cc2ccc(O)cc2)ccc1O [Demethoxycurcumin] | 46.9% and 54.2% | 64.6 | 62.9 | 64.4 | 8.11 | 13.7 | 13.5 | 23.6
6 | Nc1ccc(C(=O)NCC(=O)O)cc1 [4-Aminohippuric Acid] | 97.6% and 98.4% | 98.2 | 92.9 | 102 | 95.7 | 97.4 | 92.8 | 103
7 | CNC(=O)c1ccc(N2C(=S)N(c3ccc(C#N)c(C(F)(F)F)c3)C(=O)C2(C)C)cc1F [MDV3100 (Enzalutamide)] | 84.9% and 91.7% | 89.2 | 90.4 | 89.1 | 89.2 | 90.3 | 83.3 | 80.3
8 | CCOC(=O)c1ccc(C#Cc2ccc3c(c2)C(C)(C)CCS3)nc1 [Tazarotene (Avage)] | 81% and 84.7% | 78.1 | 46.6 | 40.8 | 76.2 | 88.1 | 14.1 | 27.8
9 | Nc1ccn([C@@H]2O[C@H](CO)[C@@H](O)[C@H]2O)c(=O)n1 [Cytidine] | 101% and 86.3% | 84.4 | 82.5 | 89.9 | 81 | 89.2 | 82.5 | 86.6
10 | Cc1ccc(-n2[nH]c(C)c(N=Nc3cccc(-c4cccc(C(=O)O)c4)c3O)c2=O)cc1C [Eltrombopag olamine] | 76% and 80.3% | 69.3 | 54.9 | 69 | 75.4 | 68.5 | 66.3 | 60.3
11 | COc1ccc(CCC(=O)Nc2nc3ccc(Cl)cc3s2)cc1OC | 95.4% and 97% | 92 | 97.3 | 96.3 | 94.6 | 97.8 | 91.4 | 87.5
12 | O=C(O)CCCc1c[nH]c2ccccc12 [3-Indolebutyric acid (IBA)] | 108% and 96.9% | 96.9 | 100 | 107 | 93.2 | 101 | 97.2 | 106
13 | O=C1NC(=O)/C(=C/c2ccc3nccc(-c4ccncc4)c3c2)S1 | 62.8% and 84% | 69.7 | 54.6 | 50.5 | 40.1 | 42 | 25.4 | 28.8
14 | CC1(C)C(O[C@@H]2OC[C@@H](O)[C@H](O)[C@H]2O)CC[C@]23CC24CC[C@]2(C)[C@@H]([C@@]5(C)CC[C@@H](C(C)(C)O)O5)[C@H](O)C[C@@]2(C)C4C[C@@H](O[C@@H]2O[C@H](CO)[C@@H](O)[C@H](O)[C@H]2O)C13 (stereo not given in full) [Astragaloside IV] | 110% and 114% | 113 | 112 | 102 | 108 | 114 | 116 | 102
15 | Cc1cn([C@H]2O[C@@H](CO)[C@H](O)[C@H]2F)c(=O)[nH]c1=O [Clevudine (Levovir)] | 91.2% and 95.1% | 99.5 | 91.2 | 92.2 | 101 | 97.9 | 99.6 | 88.1
16 | Oc1ccc(/C=C/c2cc(O)cc(O)c2)cc1 [Resveratrol] | 83.1% and 92.7% | 91.6 | 70.1 | 79.6 | 73.4 | 80 | 67.2 | 72.8
17 | O=C(O)c1cc(/N=N/c2ccc(S(=O)(=O)Nc3ccccn3)cc2)ccc1O [Sulfasalazine (Azulfidine)] | 99% and 96.4% | 94.4 | 96.3 | 101 | 93.7 | 98.9 | 96.4 | 103
18 | COc1ccc(C2CNC(=O)C2)cc1OC1CCCC1 (stereo not drawn) [S-(+)-Rolipram] | 94.7% and 105% | 102 | 102 | 110 | 99.8 | 108 | 96.7 | 103
19 | CCOc1ccc(NC(C)=O)cc1 [Phenacetin] | 98.6% and 97.2% | 91.5 | 89.6 | 92.5 | 98.4 | 95.8 | 88.3 | 93.4
20 | C[C@@H](O)[C@H]1C(=O)N2C(C(=O)O)=C(S[C@@H]3CN[C@H](C(=O)N(C)C)C3)[C@H](C)[C@H]12 [Meropenem] | 103% and 109% | 106 | 94.7 | 96.9 | 103 | 101 | 111 | 101
